# Changes are numbered by the printed parent chain.
# Columns and labels:
# Assay in all cases: PBM; 200 nM protein, PBS
# Conditions in all cases: dsDNA, one strand shown
# CRX [1] = target: CRX (Homo sapiens, UniProt O43186 26-111)
# CRX [2] = target: CRX (Homo sapiens, UniProt O43186 26-111, E42D)
# CRX [3] = target: CRX (Homo sapiens, UniProt O43186 26-111, R41L)
# NKX2-4 [4] = target: T1, NKX2-4 (Homo sapiens, UniProt Q9H2Z4 175-261, P217L)
# T1 sequence: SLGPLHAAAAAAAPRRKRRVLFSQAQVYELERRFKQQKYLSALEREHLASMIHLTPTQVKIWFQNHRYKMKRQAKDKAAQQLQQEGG
# HOXB9 [5] = target: HOXB9 (Homo sapiens, UniProt P17482 171-250, T197M)
# NKX2-4 [6] = target: T2, NKX2-4 (Homo sapiens, UniProt Q9H2Z4 175-261, T231S)
# T2 sequence: T1 sequence with L43P, T57S
# NKX2-4 [7] = target: T3, NKX2-4 (Homo sapiens, UniProt Q9H2Z4 175-261)
# T3 sequence: T1 sequence with L43P
# HOXB9 [8] = target: HOXB9 (Homo sapiens, UniProt P17482 171-250)
# HOXD13 [9] = target: HOXD13 (Homo sapiens, UniProt P35453 263-343, T313R)
# HOXD13 [10] = target: HOXD13 (Homo sapiens, UniProt P35453 263-343)
# NKX2-4 [11] = target: T4, NKX2-4 (Homo sapiens, UniProt Q9H2Z4 175-261, R246Q)
# T4 sequence: T1 sequence with L43P, R72Q
# HOXD13 [12] = target: HOXD13 (Homo sapiens, UniProt P35453 263-343, T313A)
# HOXB9 [13] = target: HOXB9 (Homo sapiens, UniProt P17482 171-250, R186Q)
# HOXB9 (Homo sapiens, UniProt P17482 171-250, R186Q), sequence (P17482 171-250 R186Q): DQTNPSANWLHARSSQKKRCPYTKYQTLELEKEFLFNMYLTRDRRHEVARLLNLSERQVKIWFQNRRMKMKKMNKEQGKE
# CRX (Homo sapiens, UniProt O43186 26-111, E42D), sequence (O43186 26-111 E42D): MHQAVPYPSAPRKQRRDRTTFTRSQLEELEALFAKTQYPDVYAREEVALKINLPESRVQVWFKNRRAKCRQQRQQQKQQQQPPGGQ
# CRX (Homo sapiens, UniProt O43186 26-111, R41L), sequence (O43186 26-111 R41L): as the sequence (O43186 26-111 E42D) above, with R16L, D17E counted along it
# CRX (Homo sapiens, UniProt O43186 26-111), sequence (O43186 26-111): as the sequence (O43186 26-111 E42D) above, with D17E counted along it
# HOXB9 (Homo sapiens, UniProt P17482 171-250, T197M), sequence (P17482 171-250 T197M): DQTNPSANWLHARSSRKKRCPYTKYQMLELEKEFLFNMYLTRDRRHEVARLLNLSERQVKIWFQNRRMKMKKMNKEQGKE
# HOXD13 (Homo sapiens, UniProt P35453 263-343), sequence (P35453 263-343): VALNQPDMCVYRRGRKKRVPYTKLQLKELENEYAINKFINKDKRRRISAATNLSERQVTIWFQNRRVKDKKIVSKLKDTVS
# HOXD13 (Homo sapiens, UniProt P35453 263-343, T313A), sequence (P35453 263-343 T313A): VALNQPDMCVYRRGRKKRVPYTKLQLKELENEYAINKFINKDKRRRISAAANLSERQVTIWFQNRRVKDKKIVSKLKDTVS
# HOXD13 (Homo sapiens, UniProt P35453 263-343, T313R), sequence (P35453 263-343 T313R): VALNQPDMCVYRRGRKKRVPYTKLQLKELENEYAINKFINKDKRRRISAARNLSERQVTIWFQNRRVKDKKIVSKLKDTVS
# HOXB9 (Homo sapiens, UniProt P17482 171-250), sequence (P17482 171-250): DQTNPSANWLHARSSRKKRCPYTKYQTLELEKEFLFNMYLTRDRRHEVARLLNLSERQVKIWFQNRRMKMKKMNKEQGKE
sequence,measurement,setting,value
ATTTAAGA,binding signal,CRX [1],"11.1 upbm affinity estimate (log intensity, higher = more binding, comparable within an allelic series)"
same,binding signal,CRX [2],"10.8 upbm affinity estimate (log intensity, higher = more binding, comparable within an allelic series)"
same,binding signal,CRX [3],"10.4 upbm affinity estimate (log intensity, higher = more binding, comparable within an allelic series)"
AATAATCT,binding signal,CRX [1],"12.7 upbm affinity estimate (log intensity, higher = more binding, comparable within an allelic series)"
same,binding signal,CRX [2],"12.7 upbm affinity estimate (log intensity, higher = more binding, comparable within an allelic series)"
same,binding signal,CRX [3],"12.6 upbm affinity estimate (log intensity, higher = more binding, comparable within an allelic series)"
ATTAAGCC,binding signal,CRX [1],"12.8 upbm affinity estimate (log intensity, higher = more binding, comparable within an allelic series)"
same,binding signal,CRX [2],"12.8 upbm affinity estimate (log intensity, higher = more binding, comparable within an allelic series)"
same,binding signal,CRX [3],"12.2 upbm affinity estimate (log intensity, higher = more binding, comparable within an allelic series)"
ACTGCAGT,binding signal,CRX [1],"8.23 upbm affinity estimate (log intensity, higher = more binding, comparable within an allelic series)"
same,binding signal,CRX [2],"8.32 upbm affinity estimate (log intensity, higher = more binding, comparable within an allelic series)"
same,binding signal,CRX [3],"8.4 upbm affinity estimate (log intensity, higher = more binding, comparable within an allelic series)"
GATTATAA,binding signal,CRX [1],"12.7 upbm affinity estimate (log intensity, higher = more binding, comparable within an allelic series)"
same,binding signal,CRX [2],"12.6 upbm affinity estimate (log intensity, higher = more binding, comparable within an allelic series)"
same,binding signal,CRX [3],"12.6 upbm affinity estimate (log intensity, higher = more binding, comparable within an allelic series)"
GATAAACC,binding signal,CRX [1],"11.4 upbm affinity estimate (log intensity, higher = more binding, comparable within an allelic series)"
same,binding signal,CRX [2],"11.1 upbm affinity estimate (log intensity, higher = more binding, comparable within an allelic series)"
same,binding signal,CRX [3],"10.9 upbm affinity estimate (log intensity, higher = more binding, comparable within an allelic series)"
AGATAATC,binding signal,CRX [1],"12.9 upbm affinity estimate (log intensity, higher = more binding, comparable within an allelic series)"
same,binding signal,CRX [2],"12.7 upbm affinity estimate (log intensity, higher = more binding, comparable within an allelic series)"
same,binding signal,CRX [3],"12.7 upbm affinity estimate (log intensity, higher = more binding, comparable within an allelic series)"
GCCAATCC,binding signal,CRX [1],"10.4 upbm affinity estimate (log intensity, higher = more binding, comparable within an allelic series)"
same,binding signal,CRX [2],"10.3 upbm affinity estimate (log intensity, higher = more binding, comparable within an allelic series)"
same,binding signal,CRX [3],"10.1 upbm affinity estimate (log intensity, higher = more binding, comparable within an allelic series)"
AGAGAGAC,binding signal,CRX [1],"8.36 upbm affinity estimate (log intensity, higher = more binding, comparable within an allelic series)"
same,binding signal,CRX [2],"8.46 upbm affinity estimate (log intensity, higher = more binding, comparable within an allelic series)"
same,binding signal,CRX [3],"8.33 upbm affinity estimate (log intensity, higher = more binding, comparable within an allelic series)"
CGGGACCC,binding signal,CRX [1],"8.17 upbm affinity estimate (log intensity, higher = more binding, comparable within an allelic series)"
same,binding signal,CRX [2],"8.21 upbm affinity estimate (log intensity, higher = more binding, comparable within an allelic series)"
same,binding signal,CRX [3],"8.21 upbm affinity estimate (log intensity, higher = more binding, comparable within an allelic series)"
CGTATACG,binding signal,CRX [1],"8.46 upbm affinity estimate (log intensity, higher = more binding, comparable within an allelic series)"
same,binding signal,CRX [2],"8.43 upbm affinity estimate (log intensity, higher = more binding, comparable within an allelic series)"
same,binding signal,CRX [3],"8.43 upbm affinity estimate (log intensity, higher = more binding, comparable within an allelic series)"
GCAGATCA,binding signal,CRX [1],"10.3 upbm affinity estimate (log intensity, higher = more binding, comparable within an allelic series)"
same,binding signal,CRX [2],"10 upbm affinity estimate (log intensity, higher = more binding, comparable within an allelic series)"
same,binding signal,CRX [3],"9.94 upbm affinity estimate (log intensity, higher = more binding, comparable within an allelic series)"
CGTTCTAC,binding signal,CRX [1],"8.44 upbm affinity estimate (log intensity, higher = more binding, comparable within an allelic series)"
same,binding signal,CRX [2],"8.39 upbm affinity estimate (log intensity, higher = more binding, comparable within an allelic series)"
same,binding signal,CRX [3],"8.27 upbm affinity estimate (log intensity, higher = more binding, comparable within an allelic series)"
GGGCGCAC,binding signal,CRX [1],"7.78 upbm affinity estimate (log intensity, higher = more binding, comparable within an allelic series)"
same,binding signal,CRX [2],"7.93 upbm affinity estimate (log intensity, higher = more binding, comparable within an allelic series)"
same,binding signal,CRX [3],"7.95 upbm affinity estimate (log intensity, higher = more binding, comparable within an allelic series)"
CGGATTAC,binding signal,CRX [1],"13.4 upbm affinity estimate (log intensity, higher = more binding, comparable within an allelic series)"
same,binding signal,CRX [2],"13.3 upbm affinity estimate (log intensity, higher = more binding, comparable within an allelic series)"
same,binding signal,CRX [3],"13.3 upbm affinity estimate (log intensity, higher = more binding, comparable within an allelic series)"
GTTTAAAA,binding signal,CRX [1],"9.91 upbm affinity estimate (log intensity, higher = more binding, comparable within an allelic series)"
same,binding signal,CRX [2],"9.79 upbm affinity estimate (log intensity, higher = more binding, comparable within an allelic series)"
same,binding signal,CRX [3],"9.59 upbm affinity estimate (log intensity, higher = more binding, comparable within an allelic series)"
CCACCGAG,binding signal,CRX [1],"8.14 upbm affinity estimate (log intensity, higher = more binding, comparable within an allelic series)"
same,binding signal,CRX [2],"8.21 upbm affinity estimate (log intensity, higher = more binding, comparable within an allelic series)"
same,binding signal,CRX [3],"8.2 upbm affinity estimate (log intensity, higher = more binding, comparable within an allelic series)"
AAATCCAA,binding signal,CRX [1],"11.2 upbm affinity estimate (log intensity, higher = more binding, comparable within an allelic series)"
same,binding signal,CRX [2],"11 upbm affinity estimate (log intensity, higher = more binding, comparable within an allelic series)"
same,binding signal,CRX [3],"11 upbm affinity estimate (log intensity, higher = more binding, comparable within an allelic series)"
ACAGGCAC,binding signal,CRX [1],"8.14 upbm affinity estimate (log intensity, higher = more binding, comparable within an allelic series)"
same,binding signal,CRX [2],"8.14 upbm affinity estimate (log intensity, higher = more binding, comparable within an allelic series)"
same,binding signal,CRX [3],"8.23 upbm affinity estimate (log intensity, higher = more binding, comparable within an allelic series)"
CCGATCAG,binding signal,CRX [1],"9.74 upbm affinity estimate (log intensity, higher = more binding, comparable within an allelic series)"
same,binding signal,CRX [2],"9.63 upbm affinity estimate (log intensity, higher = more binding, comparable within an allelic series)"
same,binding signal,CRX [3],"9.48 upbm affinity estimate (log intensity, higher = more binding, comparable within an allelic series)"
AATCTCCC,binding signal,CRX [1],"10.7 upbm affinity estimate (log intensity, higher = more binding, comparable within an allelic series)"
same,binding signal,CRX [2],"10.4 upbm affinity estimate (log intensity, higher = more binding, comparable within an allelic series)"
same,binding signal,CRX [3],"10.6 upbm affinity estimate (log intensity, higher = more binding, comparable within an allelic series)"
GCGCCGCC,binding signal,NKX2-4 [4],"9.93 upbm affinity estimate (log intensity, higher = more binding, comparable within an allelic series)"
same,binding signal,HOXB9 [5],"8.49 upbm affinity estimate (log intensity, higher = more binding, comparable within an allelic series)"
same,binding signal,NKX2-4 [6],"9.45 upbm affinity estimate (log intensity, higher = more binding, comparable within an allelic series)"
same,binding signal,NKX2-4 [7],"9.72 upbm affinity estimate (log intensity, higher = more binding, comparable within an allelic series)"
same,binding signal,HOXB9 [8],"8.66 upbm affinity estimate (log intensity, higher = more binding, comparable within an allelic series)"
same,binding signal,HOXD13 [9],"9.49 upbm affinity estimate (log intensity, higher = more binding, comparable within an allelic series)"
same,binding signal,HOXD13 [10],"9.76 upbm affinity estimate (log intensity, higher = more binding, comparable within an allelic series)"
same,binding signal,NKX2-4 [11],"9.62 upbm affinity estimate (log intensity, higher = more binding, comparable within an allelic series)"
same,binding signal,HOXD13 [12],"9.79 upbm affinity estimate (log intensity, higher = more binding, comparable within an allelic series)"
same,binding signal,HOXB9 [13],"8.63 upbm affinity estimate (log intensity, higher = more binding, comparable within an allelic series)"
